# Screening data deposited in PubChem by The Scripps Research Institute Molecular Screening Center.
# GPR151 ag = activators of human GPR151. PathHunter beta-arrestin GPR151 cells, luminescence. Q8TDV0. 1% of 650,000 active. activation, % at 11.2 µM; in the data active = activation above about 4.9%;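 also: 0% = median of compound wells and 100% = cells with positive control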
# Target sequence (Q8TDV0 whole entry, looked up): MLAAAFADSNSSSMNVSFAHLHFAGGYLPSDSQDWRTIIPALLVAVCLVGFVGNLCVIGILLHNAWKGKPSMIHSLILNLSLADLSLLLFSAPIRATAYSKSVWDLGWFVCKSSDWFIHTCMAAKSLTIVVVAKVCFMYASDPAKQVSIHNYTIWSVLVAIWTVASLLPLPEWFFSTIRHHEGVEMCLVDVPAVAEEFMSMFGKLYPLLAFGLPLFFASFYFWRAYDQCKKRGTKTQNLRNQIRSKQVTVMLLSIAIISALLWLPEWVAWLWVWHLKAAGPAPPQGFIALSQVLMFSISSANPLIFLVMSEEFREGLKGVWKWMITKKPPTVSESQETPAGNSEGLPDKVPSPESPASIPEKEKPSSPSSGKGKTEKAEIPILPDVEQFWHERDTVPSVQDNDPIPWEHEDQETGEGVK
# FBW7 activator = activators of human E3 ligase FBW7; Q969H0; AlphaScreen FBW7–phospho-cyclin E peptide binding, activator screen; 0.13% of 650,000 active; normalized activity (activation), % at 26.1 µM; AID 1259310; in the data active = normalized activity above about 1.9%;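 also: purified mutant Fbw7 with reduced substrate affinity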
# MITF inh = inhibitors of human MITF; inhibition, % at 2.6 µM; AlphaScreen MITF homodimerization, bead proximity signal; AID 1259374; 0.91% of 650,000 active; in the data active = inhibition above about 50%;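 also: 0% = vehicle wells with protein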
# TEAD-YAP inh = TEAD-YAP interaction inhibition. 1.4% of 640,000 active. HEK-TIYL cells, TEAD-Gal4/YAP UAS-luciferase luminescence. inhibition, % at 9.12 µM. AID 1259422; in the data active = inhibition above about 32%;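 also: 0% = median of test compound wells and 100% = reference inhibitor wells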
# MITF confirm = human MITF inhibition, confirmation | shares compounds with MITF inh | AlphaScreen MITF homodimerization, biotin/His-MITF beads | inhibition, % at 2.6 µM | 16% of 4,700 active | AID 1259372;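 active = inhibition above a cutoff derived from the DMSO control wells, cut at about 28% in these data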;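 also: 0% = MITF dimer wells with DMSO only; inhibitors lower the bead chemiluminescence by keeping MITF from dimerizing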
# AS interf DR = counter-screen: compounds optically interfering with AlphaScreen; AID 1259373; IC50, µM; shares compounds with MITF inh; AlphaScreen optical interference counterscreen, cell-free; 6% of 480 active; call rule not given here
# AS interf ctr = counter-screen: compounds optically interfering with AlphaScreen; LysRS AlphaScreen counterscreen, signal interference, triplicate; 7.6% of 4,700 active; shares compounds with MITF inh; AID 1259376; inhibition, % at 2.6 µM;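 active = inhibition above a cutoff derived from the DMSO control wells, cut at about 30% in these data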
# Active calls of the source: *; . = not tested or not shown; ! = a repeat was not active. In the library only some 3.4% were active in any assay of this set; here they are far more common.
SMILES,GPR151 ag,FBW7 activator,MITF inh,TEAD-YAP inh,MITF confirm,AS interf ctr,others
Cc1cc(N2CCCC2)c(C)cc1C=O,3.0,0.0,2.8,-11.4,.,.,
Cc1cc2cc(CN(C(=O)C3CCC3)C3CCCC3)c3nnnn3c2cc1C,2.0,0.2,4.4,1.8,.,.,
O=C1NC(=O)C(CCCc2ccccc2)(C2CCN(C(=O)Cc3cccc(F)c3)CC2)N1 (configuration not stated),-0.8,0.5,50.7*,0.3,3.7,-1.7,
Oc1cccc(-c2cnn3c(NCc4ccc(F)cc4)ccnc23)c1,-1.2,-0.2,-10.1,-8.3,.,.,
CC(=O)c1ccc(N2CCN(Cc3ccccc3[N+](=O)[O-])CC2)cc1,0.1,0.1,50.8*,-12.2,1.3,2.2,
CS(=O)(=O)N1CCN(Cc2ccccc2[N+](=O)[O-])CC1,0.9,0.6,10.7,13.1,.,.,
CN(C)CCN(C)Cc1ccccc1F,0.6,-0.2,52.6*,-1.6,-2.2,-2.4,
CC(=O)Nc1ccc(Nc2ncnc3nc(N4CCc5ccccc5C4)[nH]c23)cc1,-2.4,0.8,6.9,-5.7,.,.,
CCOc1ccc(/C(O)=C2\C(=O)C(=O)N(c3nc(C)c(C(=O)OC)s3)C2c2ccc(C(C)(C)C)cc2)cc1C (configuration not stated),0.5,-0.1,-1.7,2.2,.,.,
O=C(c1ccc(F)cc1)N1CCN(Cc2cccc(F)c2)CC1,1.1,0.0,58.3*,4.1,4.1,4.3,
CN(C)/C=C/C=C/C(=O)c1cccc(C(=O)/C=C/C=C/N(C)C)c1O,1.0,-0.1,56.4*,-8.4,79.0*,-10.9,AS interf DR=>6.48
Cc1sc2ncnc(Sc3nnc4ccccn34)c2c1C,2.7,0.2,9.8,-5.9,.,.,
COCCN1CCN(Cc2nc(Nc3ccccc3)c3ccccc3n2)CC1,-1.1,-0.1,0.4,-4.7,.,.,
O=[N+]([O-])c1ccccc1/C=C/CN1CCN(Cc2ccc3c(c2)OCO3)CC1,0.0,0.0,59.0*,10.4,-2.5,0.2,
COc1ccc(NC(=O)C2CC(=O)N(C)C(=Nc3cccc(F)c3)S2)cc1 (configuration not stated),0.1,-0.2,0.0,0.4,.,.,
CCOc1cc(CN2CCN(S(C)(=O)=O)CC2)ccc1OC,-1.2,0.2,55.0*,-14.9,-9.3,-2.2,
COc1c(O)cc(O)cc1O,-2.2,0.3,71.8*,-14.1,60.2*,-1.4,AS interf DR=>6.48
Cc1ccc(C)c(OCCOCCN2CC(C)OC(C)C2)c1C (configuration not stated),0.3,-0.1,52.0*,2.1,-5.5,-3.6,
COc1cc([N+](=O)[O-])cc2c1NC(c1ccncc1)C1CC=CC21 (configuration not stated),1.2,-0.5,-2.5,-6.2,.,.,
COc1ccc(-c2c(C)oc3cc(O)ccc3c2=O)cc1,1.4,-0.2,-4.3,1.0,.,.,
O=[N+]([O-])c1ccccc1CN1CCN(Cc2ccncc2)CC1,0.3,0.0,65.2*,-2.5,2.9,1.0,
O=C1CSC(=O)N1CC(O)COc1cccc2ccccc12 (configuration not stated),1.3,-0.1,88.7*,0.4,11.9,2.7,
CN(CCC(=O)N1CCC(CO)(CCOc2ccccc2)CC1)C1CCS(=O)(=O)C1 (configuration not stated),-0.2,0.1,-2.2,7.6,.,.,
CC(O)CNc1nc2c(c(=O)n(Cc3ccccc3F)c(=O)n2C)n1C (configuration not stated),0.2,0.1,60.8*,0.3,6.1,10.9,
CCc1cccc(Nc2c(-c3ccc(OC)cc3)c(=O)c2=O)c1,0.9,0.7,6.0,-8.2,.,.,
SMILES,GPR151 ag,FBW7 activator,MITF inh,TEAD-YAP inh,MITF confirm,AS interf ctr,others
Cc1nnc(C)c2c(C)n(C(C)c3ccccc3)c(C)c12 (configuration not stated),-0.6,-0.1,-4.8,-27.3,.,.,
CC(C)(C)OC(=O)N1CCC(c2nc(-c3ccncc3)no2)CC1,1.6,-0.2,-12.8,4.4,.,.,
O=C(CNCc1ccccn1)Nc1ccc([N+](=O)[O-])cc1C(=O)Nc1ccccc1F,-1.9,-1.9,75.1*,-7.5,17.9,24.0,
CC(=O)N(Cc1cccs1)Cc1cc2c(C)cc(C)cc2[nH]c1=O,1.6,0.1,8.3,0.9,.,.,
O=[N+]([O-])c1ccccc1CN1CCN(CC2CC=CCC2)CC1 (configuration not stated),0.3,-0.1,65.7*,-13.1,-5.2,2.9,
COc1ccc(N(C(=O)COc2ccc(Br)cc2)S(=O)(=O)c2ccc(C)cc2)cc1,0.5,1.1,62.5*,-12.8,-2.5,11.9,
O=C(NC(=S)Nc1ccc2[nH]c(=O)[nH]c2c1)c1ccccc1Cl,0.0,-0.1,99.2*,-8.8,-9.8,-2.9,
CC(=O)Nc1cccc(NC(=O)CCc2ccccc2)c1,0.1,0.0,2.0,-19.3,.,.,
COc1ccc(OCC(O)CN2CCCC2)cc1 (configuration not stated),1.3,0.5,55.2*,-4.7,6.2,7.3,
NC(=O)c1ccccc1NC(=O)c1ccccc1NS(=O)(=O)c1ccc(Cl)cc1,0.2,0.0,8.5,-2.8,.,.,
COCCNC(=S)NNC(=O)Cc1c(Cl)cccc1Cl,-0.5,0.1,10.7,-3.4,.,.,
O=C(c1cccnc1)N1CCN(Cc2cccc(Oc3ccccc3)c2)CC1,-0.7,0.0,69.8*,9.9,-5.2,3.1,
CN(c1ccccc1)S(=O)(=O)c1ccc(/C(O)=C(\C#N)c2nc3ccccc3n2C)cc1,-0.4,-0.2,61.7*,0.5,-5.1,4.7,
O=C(/C=C/c1cn(-c2nc(-c3ccccc3)c3cc(Br)ccc3n2)[n+](-c2ccccc2)c1)c1ccccc1,-0.7,0.1,76.6*,-18.1,6.1,10.5,
C/C=C/C=C/C(=O)NNc1ccc(S(=O)(=O)Nc2ccccc2OC)cc1[N+](=O)[O-],-0.1,0.0,8.1,-1.0,.,.,
CN1CCN(C2CCN(C(=O)c3ccc(F)cc3)CC2)CC1,0.1,0.1,57.5*,-5.0,0.5,0.3,
O=C(CNC(c1ccccc1)c1ccccc1)NNC(=O)c1ccccc1Br,0.2,0.0,62.8*,0.8,9.2,17.2,
Brc1ccccc1CN1CCN(Cc2c[nH]c3ccccc23)CC1,-0.1,-0.3,58.6*,3.8,-4.5,-3.9,
CC1CN(CCOCCOc2ccccc2-c2ccccc2)CC(C)O1 (configuration not stated),1.6,-0.1,71.5*,-8.9,17.1,29.7,
